Among the data in PubChem BioAssay (NCI) are growth inhibition values, retold here.

This is part of a sample that, as a whole, favours compounds with a hit. Of some 79,000 tested, about 15% had one in any assay. Activity calls are given as the source filed them. Rule as the data show it: active = growth inhibition above about 70%; inactive = the rest.

The assay in a line: NCI Yeast Anticancer Drug Screen. Data for the mlh1 rad18 strain (AID 175). As to conditions: S. cerevisiae mlh1 rad18 strain growth inhibition; at 50.0 µM; stronger effect = higher value. The gist of the method:
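In this whole-cell yeast screen, a strain with altered DNA damage repair is challenged with compound, and its growth is measured against matched vehicle-treated controls.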
In the case of `COC(=O)CC(C(C(=O)OC)C(=O)OC)N1C(=O)OCC1c1ccccc1` (stereo not given), the growth inhibition is -15.9% (inactive).

As for `ClCCOCCOc1ccccc1Cl`, the growth inhibition was -7% (inactive).

For the molecule `O=c1c2ccccc2oc2cc([N+](=O)[O-])cc([N+](=O)[O-])c12`, the growth inhibition is -60.6% (inactive).

For `Cc1ccc(S(=O)(=O)c2cc3ccccc3oc2=O)cc1`, the growth inhibition was -9.65% (inactive).

`Nc1ccc(Br)c(N)c1`: the growth inhibition is -24.9% (inactive).

As to `COC1=CC(=O)c2ccccc2C1(CCC=C(C)C)C1=NC(C)(C)CO1` (stereo not given), the growth inhibition is -11.6% (inactive).

Consider `O=C(Nc1cccc(C(=O)NCCCO)c1)/C(=C/c1ccccc1)NC(=O)c1ccccc1`, for which the growth inhibition is 4.35% (inactive).

Take `CC1(C)COC(c2ccc(CC(Cc3ccc(C4(C(C)(C)C)OCC(C)(C)CO4)cc3)C(=O)O)cc2)(C(C)(C)C)OC1`: the growth inhibition was 5.35% (inactive).

Consider `CCN(CC)CCN(CCN(CC)CC)c1c(OC)cccc1OC`, for which the growth inhibition was 15.8% (inactive).

On to `CCOC(=O)NC(=O)c1cn(CCCCCCCCCCC(=O)NCCCN2CCN(CCCNC(=O)CCCCCCCCCCn3cc(C(=O)NC(=O)OCC)c(=O)[nH]c3=O)CC2)c(=O)[nH]c1=O`, for which the growth inhibition is -17.6% (inactive).

For `CCCCN(CCCC)CC(O)c1cc(-c2ccc(C(F)(F)F)cc2)nc(-c2ccc(C(F)(F)F)cc2)c1` (stereo not given), the growth inhibition was 82.3% (active).

For the molecule `C=CCCCCCCCCC(=O)NCCCN1CCOCC1`, the growth inhibition was 94.7% (active).

For the molecule `CC1(C)OC(=O)C=C([O-])O1.CC1(C)OC(=O)C=C([O-])O1.CC[O-].CC[O-].[Ti+4]`, the growth inhibition is -3.15% (inactive).

For the molecule `CSc1nnc(SCc2nn3c(=O)cc(C)nc3s2)s1`, the growth inhibition is 10.6% (inactive).

In the case of `CC1CCCN(C(=O)Nc2ccc([N+](=O)[O-])cc2)C1` (stereo not given), the growth inhibition was 43.8% (inactive).

Take `CC(=O)OCCc1cccc(C)c1`: the growth inhibition is 7.3% (inactive).

As for `CCOC(=O)C(NC(=O)CC(C)C)(N1CCN(c2cc3c(cc2F)c(=O)c(C(=O)O)cn3C2CC2)CC1)C(F)(F)F` (stereo not given), the growth inhibition is -17.9% (inactive).

In the case of `COc1cc2c(c([N+](=O)[O-])c1)NC(=O)CC(C)S2` (stereo not given), the growth inhibition was -3.45% (inactive).

For the molecule `CN(/N=C\c1ccc2ccccc2c1)C1=NCCN1`, the growth inhibition is -12.1% (inactive).

On to `S=c1c2ccccc2sn1-c1ccccc1`, for which the growth inhibition was 51.5% (inactive).

On to `c1cc2c3c(cccc3c1)N=S=N2`, for which the growth inhibition is 12.2% (inactive).

Regarding `Cc1cccc2nc(-c3ccccn3)n(CCc3ccccn3)c12`, the growth inhibition is 17.2% (inactive).

Turning to `N#CCC(=O)N1CCCC1`, the growth inhibition is -26.2% (inactive).

In the case of `CCC1([N+](=O)[O-])CC2C=CC1C2` (stereo not given), the growth inhibition was -13.2% (inactive).

For the molecule `O=C1C=CC(CCCCCn2ccc(=O)[nH]c2=O)C(=O)N1` (stereo not given), the growth inhibition is -0.25% (inactive).

In the case of `COc1cc(C(=O)C(C=O)c2ccccc2)c([N+](=O)[O-])cc1OC` (stereo not given), the growth inhibition is 23.1% (inactive).

`O=C1CC(Cc2n[nH]c3c2CCC3)CC(=O)N1`: the growth inhibition is -13.2% (inactive).

In the case of `CCC(=O)/C=C/C1=C(C)CCCC1(C)C`, the growth inhibition is -13.4% (inactive).

`CCc1nc(-c2ccccc2)nc2c1nc(-c1ccc(C)cc1)n2Nc1ccccc1`: the growth inhibition was 20.9% (inactive).

As to `O=c1oc2ccccc2c2ccccc12`, the growth inhibition was -7.8% (inactive).

For the molecule `CCOC(=O)C1CN(C)C(=O)C1=O` (stereo not given), the growth inhibition was 25.9% (inactive).

`CCCCCC[C@@H](O)C/C=C\CCCCCCCC(=O)OCC(C)O` (stereo not given in full): the growth inhibition is -20.4% (inactive).

Turning to `OC1CCCCC1OC1CCc2ccccc2C1` (stereo not given), the growth inhibition is 33.1% (inactive).

For the molecule `O=[N+]([O-])c1cccc(C(O)(C(F)(F)F)C(F)(F)F)c1`, the growth inhibition was 14% (inactive).

Take `Cc1ccc(S(=O)(=O)NC(=O)C2(Br)S(=O)(=O)OCCOS2(=O)=O)cc1`: the growth inhibition is 12% (inactive).

Consider `O=C(CCN1C(=O)NC(c2ccccc2)(c2ccccc2)C1=O)NCCN1CCOCC1`, for which the growth inhibition is 24.7% (inactive).

For `C[N+]1=C(/C=C/Nc2ccc(Cl)cc2)C(C)(C)c2ccccc21`, the growth inhibition was 9.5% (inactive).

`Brc1c2ccccc2cc2ccccc12`: the growth inhibition was 42.6% (inactive).

As to `COC(=O)c1cc(C)ncc1C#N`, the growth inhibition was 8% (inactive).

Regarding `COc1ccc(Nc2nc3c([nH]2)c(=O)n(C)c(=O)n3C)cc1`, the growth inhibition is 13.3% (inactive).
